# Data published in PubChem BioAssay (NCATS).
# Inconclusive results are not listed. Active and inactive are the calls of the source. Unless noted, the call rests on the fitted dose curve; in most records, active means well fitted curve in the direction sought with a large enough effect; inconclusive means small, poorly fitted or top-dose-only effect, or another doubt; inactive means no such curve, though single readings can be large; an effect the other way counts as inactive or inconclusive.
# Key:
# [1] = target: Lysosomal acid glucosylceramidase (Homo sapiens) (UniProt P04062); assay: Glucocerebrosidase-p2 (AID 348; in the data active means potency below about 10 µM; further: potency means the concentration at half of the fitted maximal effect); conditions: purified GBA, blue fluorogenic substrate, 40 min
# Method in brief: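 Compounds titrated from 0.6 nM upwards against 0.2 nM enzyme in pH 5.9 citric acid/KH2PO4, taurocholate, tween-20; blue fluorogenic substrate 80 uM, 40 min room temperature, stopped and read Ex 365/Em 440 for AC50.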
# [2] = AP1 Signaling Pathway (AID 357; active means well fitted curve in either direction with a large enough effect, not every such curve was filed as active; further: on the % scale 0 is the no-effect control and ±100 the full control effect); conditions: ME-180 AP-1-bla reporter, EGF-induced, beta-lactamase ratio, 5 h; at 7.69 µM (top of the series) unless noted
# Method in brief: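 AP-1-bla ME-180 cells with beta-lactamase reporter under AP-1 response element, stimulated with EC50 EGF; compounds titrated, 5 hours at 37 degrees Celsius. CCF4 read at 460/530 nm ratio; positive and negative modulators judged by AC50.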
# [3] = NFAT Signaling Pathway (AID 444; active means well fitted curve in either direction with a large enough effect, not every such curve was filed as active;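 further: carbachol stimulus at about its EC50 of 1 µM final; on the % scale 0 is the no-effect control and ±100 the full control effect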); conditions: Jurkat NFAT-bla M1, carbachol, beta-lactamase ratio, 5 h; at 7.69 µM (top of the series) unless noted
# Method in brief: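 Read-out: CCF4 FRET ratio (460 nm/530 nm) after 1 h RT dye loading, used for %activity and AC50 from titration series. Cells: Jurkat NFAT-β-lactamase/M1 line, treated with compound plus 1 uM carbachol for 5 h, 37 °C.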
# [4] = Stat Signaling Pathway (AID 446; active means well fitted curve in either direction with a large enough effect, not every such curve was filed as active;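 further: ME-180 cervical cancer cells given 40 pM IL-6 alongside compound; SIE-controlled beta-lactamase reporter measured as 460/530 nm FRET emission ratio; on the % scale 0 is the no-effect control and ±100 the full control effect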); conditions: ME-180 SIE beta-lactamase reporter, IL-6 stimulated, 5 h; at 7.69 µM (top of the series) unless noted
# Method in brief: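 Screening format detects activators and inhibitors alike: ME-180 SIE-bla cells stimulated at 40 pM IL-6 for 5 hrs with compound, then dual-emission beta-lactamase read at 405 nm excitation.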
# [5] = target: Glucocorticoid receptor (Homo sapiens) (UniProt P04150); assay: GR-GFP Redistribution (AID 450;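 active means compounds whose dose series gives a full or clear partial fitted curve of increased nuclear translocation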; further: potency means the concentration at half of the fitted maximal effect); conditions: U2OS GR-GFP nuclear translocation, laser cytometry, 2 h
# [6] = target: Glucocorticoid receptor (Homo sapiens) (UniProt P04150); assay: GR-EFC Redistribution (AID 451; calls by dose curve; further: potency means the concentration at half of the fitted maximal effect); conditions: CHO-K1 GR-EFC translocation, beta-gal luminescence, 2 h
# Method in brief: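 Translocation of GR-ED fusion to nuclear EA restores b-gal, read by luminescence after 1 h room-temperature detection. Engineered CHO-K1 biosensor cells, 1,000/well, exposed 2 h at 37 C to titrations up to 46 uM final.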
# [7] = target: 3',5'-cyclic-AMP phosphodiesterase 4B (Homo sapiens) (UniProt Q07343); assay: qHTS Assay for Inhibitors of PDE-IV (AID 607; active means well fitted activation curve with a large enough effect in the main read-out, with a control signal flat, not every such curve was filed as active; further: % of control where 0% means no effect); conditions: HEK293 ACTOne CNG channel cells, membrane potential fluorescence; series mostly up to 22.9 µM
# Method in brief: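 The readout is membrane depolarisation from a cAMP-sensing CNG channel, detected with a potential dye at ex 535/em 590. Cells were HEK293-derived (endogenous PDE-IV) at 1000 cells/well, titrated up to 22.9 uM final.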
# [8] = qHTS Assay for Lipid Storage Modulators (AID 1519; calls by dose curve); conditions: Drosophila S3 cells, BODIPY lipid droplet/cell ratio, laser cytometry, cells loaded with oleic acid; for activity change, negative = inhibition: at 57.5 µM (top of the series)
# Method in brief: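 Cells seeded at 5,000 per well were treated with compounds over a concentration series and loaded with oleic acid (400 uM, as added). Lipid droplet fluorescence (488 nm excitation, 500-530 nm channel) was read by laser-scanning cytometry and normalized to 20 uM Triacsin C.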
# [9] = target: Dual specificity protein kinase CLK4 (Homo sapiens) (UniProt Q9HAZ1); assay: qHTS Assay for Inhibitors of CDC-like Kinase 4 (Kinase-Glo Assay) (AID 1770); conditions: recombinant Clk4, Kinase-Glo ATP depletion luminescence; series mostly up to 66.7 µM; further: nearly all actives have a fitted effect of over 65% in size; further: potency means the concentration at half of the fitted maximal effect
# Method in brief: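 Inhibition was judged from remaining ATP, measured by Ultra-Glo luciferase bioluminescence after Clk4 (25 nM) had acted on RS peptide at 1 uM ATP for 4.5 hours, room temperature.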
# [10] = target: Dual specificity protein kinase CLK4 (Homo sapiens) (UniProt Q9HAZ1); assay: qHTS Assay for Inhibitors of CDC-like Kinase 4 (ADP-Glo Assay) (AID 1771); conditions: recombinant CLK4, ADP-Glo luminescence; series mostly up to 80 µM; further: nearly all actives have a fitted effect of over 70% in size; further: potency means the concentration at half of the fitted maximal effect
# Method in brief: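 Clk4 (25 nM) was incubated 1 hr at room temperature with 100 uM RS repeat peptide and 1 uM ATP in buffer with 2 mM MgCl2, 0.5 mM EGTA, 2.5 mM DTT. ADP formed was quantified by ADP-Glo luminescence.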
# [11] = target: Dual specificity protein kinase CLK4 (Homo sapiens) (UniProt Q9HAZ1); assay: qHTS Assay for Inhibitors of CDC-like Kinase 4 (ADP-FP Assay) (AID 1795); conditions: Transcreener ADP fluorescence polarization; series mostly up to 50 µM; further: nearly all actives have a fitted effect of over 60% in size; further: potency means the concentration at half of the fitted maximal effect
# Method in brief: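 Inhibition of ADP formation by 6.25 nM Clk4 is measured using 1 uM ATP and 100 uM RS repeat peptide over one hour. Produced ADP displaces a fluorescent tracer from antibody, lowering polarization.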
# [12] = target: Ubiquitin carboxyl-terminal hydrolase 1 (Homo sapiens) (UniProt O94782); assay: Inhibitors of USP1/UAF1: Pilot qHTS (AID 504865); conditions: purified USP1/UAF1, Ub-rhodamine cleavage fluorescence; series mostly up to 54.9 µM;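 further: rhodamine fluorescence freed from ubiquitin-rhodamine substrate followed over time; top concentration of the series differs between compounds; on the % scale 0 is the no-effect control and ±100 the full control effect; nearly all actives have a fitted effect of over 35% in size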
# Method in brief: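 Kinetic fluorescence assay: 1nM USP1/UAF1, 15 min compound preincubation, then 150nM Ub-Rho; 480/540 nm.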
# [13] = Primary qHTS for small molecule stabilizers of the endoplasmic reticulum resident proteome: Secreted ER Calcium Modulated Protein (SERCaMP) assay (AID 1508630); conditions: SH-SY5Y GLuc-SERCaMP (Gaussia luciferase released on ER calcium loss) secretion, thapsigargin, luminescence; series mostly up to 38.4 µM; further: on the % scale 0 is the no-effect control and ±100 the full control effect
# Method in brief: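 GLuc-SERCaMP-expressing SH-SY5Y cells, pretreated 16 h with compound, are challenged with thapsigargin to empty ER calcium stores; after 4 h, coelenterazine is added directly to the medium and luminescence is imaged.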
# [14] = target: Mitogen-activated protein kinase 10 (Mus musculus) (UniProt Q61831); assay: JNK3 AlphaScreen Assay (AID 530; active means well fitted curve in either direction with a large enough effect, not every such curve was filed as active); conditions: JNK3 lysate, c-Jun phosphorylation; series mostly up to 57.1 µM
# Method in brief: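 Room-temperature AlphaScreen kinase assay; pre-activated HepG2 lysate as JNK3 source, biotin-GST-cJun(1-79) substrate, 10 uM ATP, compound 15 min preincubation.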
# [15] = target: Cytochrome P450 3A4 (Homo sapiens) (UniProt P08684); assay: qHTS Assay for Activators of Cytochrome P450 3A4 (AID 885); conditions: recombinant CYP3A4, Luciferin-PPXE luminescence, 60 min; series mostly up to 57.1 µM; further: nearly all actives have a fitted effect of over 65% in size
# Method in brief: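 Steps: enzyme/substrate mix dispensed; compound added, 10 min RT; NADPH regeneration solution added, 60 min RT; luciferin detection buffer stops reaction; 20 min later luminescence measured.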
# [16] = qHTS Assay for Identification of Small Molecule Agonists for Hypoxia Response Element Signaling Pathway (AID 914; active means well fitted activation curve with a large enough effect in the signal ratio, with a control signal flat, not every such curve was filed as active; the % refers to the signal ratio; further: % of control where 0% means no effect); conditions: ME-180 (cervical carcinoma) HRE-bla reporter, beta-lactamase ratio, CoCl2, 17 h; activation: stronger effect = higher value
# Method in brief: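 Read-out: CCF4 FRET ratio of 460nm to 530nm emission (excitation 405nm) after 2.5 hours at room temperature, taken from HRE-bla ME-180 cells that had been exposed to compound and EC50 CoCl2 for 17 hours.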
# [17] = measured here: cell count channel max response
# [18] = measured here: lipid channel max response
# Cytochrome P450 3A4 (Homo sapiens), sequence (P08684 whole entry, looked up): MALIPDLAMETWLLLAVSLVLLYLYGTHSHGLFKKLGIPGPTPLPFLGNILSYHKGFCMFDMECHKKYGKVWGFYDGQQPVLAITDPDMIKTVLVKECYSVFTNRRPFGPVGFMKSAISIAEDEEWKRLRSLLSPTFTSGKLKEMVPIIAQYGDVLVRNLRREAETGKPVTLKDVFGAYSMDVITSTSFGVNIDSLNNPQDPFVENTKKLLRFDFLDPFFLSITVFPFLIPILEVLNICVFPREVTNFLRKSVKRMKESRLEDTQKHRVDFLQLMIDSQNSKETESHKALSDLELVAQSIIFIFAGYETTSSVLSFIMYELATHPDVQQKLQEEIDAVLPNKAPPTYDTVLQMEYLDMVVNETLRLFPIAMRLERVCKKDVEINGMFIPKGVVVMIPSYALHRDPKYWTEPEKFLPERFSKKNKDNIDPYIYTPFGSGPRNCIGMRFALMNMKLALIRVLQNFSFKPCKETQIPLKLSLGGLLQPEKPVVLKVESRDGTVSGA
# Lysosomal acid glucosylceramidase (Homo sapiens), sequence (P04062 whole entry, looked up): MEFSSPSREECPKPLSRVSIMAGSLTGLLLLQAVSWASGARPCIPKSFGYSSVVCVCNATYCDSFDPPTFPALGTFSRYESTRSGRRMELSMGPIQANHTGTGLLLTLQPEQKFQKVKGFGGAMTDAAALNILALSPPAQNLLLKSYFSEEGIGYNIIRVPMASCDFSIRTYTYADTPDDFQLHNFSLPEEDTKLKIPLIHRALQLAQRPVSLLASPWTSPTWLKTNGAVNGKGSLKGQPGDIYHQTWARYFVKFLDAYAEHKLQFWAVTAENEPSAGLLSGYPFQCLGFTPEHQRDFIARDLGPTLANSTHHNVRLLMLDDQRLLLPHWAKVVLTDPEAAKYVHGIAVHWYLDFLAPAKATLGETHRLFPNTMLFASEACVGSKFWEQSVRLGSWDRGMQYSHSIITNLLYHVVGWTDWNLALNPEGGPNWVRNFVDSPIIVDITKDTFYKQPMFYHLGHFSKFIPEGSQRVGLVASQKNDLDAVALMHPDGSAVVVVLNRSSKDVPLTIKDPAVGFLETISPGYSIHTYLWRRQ
# 3',5'-cyclic-AMP phosphodiesterase 4B (Homo sapiens), sequence (Q07343 whole entry, looked up): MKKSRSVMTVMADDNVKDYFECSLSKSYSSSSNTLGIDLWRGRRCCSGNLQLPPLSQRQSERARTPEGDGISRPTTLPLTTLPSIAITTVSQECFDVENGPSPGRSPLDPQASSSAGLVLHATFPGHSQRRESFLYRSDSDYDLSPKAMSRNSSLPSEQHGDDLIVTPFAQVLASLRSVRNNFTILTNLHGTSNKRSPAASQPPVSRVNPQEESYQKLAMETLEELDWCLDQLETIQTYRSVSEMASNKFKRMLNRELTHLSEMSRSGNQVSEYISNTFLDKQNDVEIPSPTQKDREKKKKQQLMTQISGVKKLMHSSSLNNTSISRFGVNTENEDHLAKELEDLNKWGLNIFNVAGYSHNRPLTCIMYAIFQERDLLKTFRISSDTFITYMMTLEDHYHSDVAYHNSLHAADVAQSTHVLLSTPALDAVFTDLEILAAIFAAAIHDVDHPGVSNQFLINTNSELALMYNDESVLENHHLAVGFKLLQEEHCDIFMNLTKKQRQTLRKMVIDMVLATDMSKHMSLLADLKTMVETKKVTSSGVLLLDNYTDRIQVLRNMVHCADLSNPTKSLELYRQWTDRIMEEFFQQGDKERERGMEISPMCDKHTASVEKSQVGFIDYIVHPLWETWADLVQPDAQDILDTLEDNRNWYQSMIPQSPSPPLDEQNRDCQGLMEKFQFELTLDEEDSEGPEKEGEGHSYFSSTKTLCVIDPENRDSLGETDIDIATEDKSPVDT
# Ubiquitin carboxyl-terminal hydrolase 1 (Homo sapiens), sequence (O94782 whole entry, looked up): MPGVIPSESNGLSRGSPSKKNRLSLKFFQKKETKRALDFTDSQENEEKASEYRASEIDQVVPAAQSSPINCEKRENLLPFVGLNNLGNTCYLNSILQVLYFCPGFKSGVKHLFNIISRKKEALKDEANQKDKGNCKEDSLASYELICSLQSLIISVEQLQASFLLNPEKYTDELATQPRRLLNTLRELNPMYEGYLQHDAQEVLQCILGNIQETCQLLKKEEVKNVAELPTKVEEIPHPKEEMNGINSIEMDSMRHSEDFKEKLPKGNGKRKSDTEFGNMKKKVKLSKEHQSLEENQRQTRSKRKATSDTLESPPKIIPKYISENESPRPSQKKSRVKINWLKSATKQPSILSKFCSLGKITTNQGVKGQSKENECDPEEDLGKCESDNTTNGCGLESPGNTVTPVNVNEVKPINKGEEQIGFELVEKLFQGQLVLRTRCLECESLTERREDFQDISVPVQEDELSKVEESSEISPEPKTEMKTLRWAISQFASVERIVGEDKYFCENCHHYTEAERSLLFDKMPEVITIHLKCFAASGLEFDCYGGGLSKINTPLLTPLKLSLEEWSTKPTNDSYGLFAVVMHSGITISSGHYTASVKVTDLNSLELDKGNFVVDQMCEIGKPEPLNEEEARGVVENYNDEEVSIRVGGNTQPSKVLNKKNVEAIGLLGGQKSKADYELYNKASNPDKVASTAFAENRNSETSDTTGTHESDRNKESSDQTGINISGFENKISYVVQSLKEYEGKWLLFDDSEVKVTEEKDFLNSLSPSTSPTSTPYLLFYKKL
# Dual specificity protein kinase CLK4 (Homo sapiens), sequence (Q9HAZ1 whole entry, looked up): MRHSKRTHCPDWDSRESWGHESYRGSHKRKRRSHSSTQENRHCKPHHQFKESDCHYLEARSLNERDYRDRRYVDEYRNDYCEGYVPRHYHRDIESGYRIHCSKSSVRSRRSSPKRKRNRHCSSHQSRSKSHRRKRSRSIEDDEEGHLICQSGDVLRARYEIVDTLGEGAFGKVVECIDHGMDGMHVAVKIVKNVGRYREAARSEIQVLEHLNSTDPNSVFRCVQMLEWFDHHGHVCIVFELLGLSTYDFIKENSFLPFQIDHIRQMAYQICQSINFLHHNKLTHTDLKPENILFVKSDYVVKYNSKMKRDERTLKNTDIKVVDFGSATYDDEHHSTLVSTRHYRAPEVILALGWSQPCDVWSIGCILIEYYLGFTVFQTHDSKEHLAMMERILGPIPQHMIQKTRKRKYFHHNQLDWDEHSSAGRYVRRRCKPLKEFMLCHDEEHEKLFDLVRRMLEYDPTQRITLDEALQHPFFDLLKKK
# Glucocorticoid receptor (Homo sapiens), sequence (P04150 whole entry, looked up, the tested form may be a part): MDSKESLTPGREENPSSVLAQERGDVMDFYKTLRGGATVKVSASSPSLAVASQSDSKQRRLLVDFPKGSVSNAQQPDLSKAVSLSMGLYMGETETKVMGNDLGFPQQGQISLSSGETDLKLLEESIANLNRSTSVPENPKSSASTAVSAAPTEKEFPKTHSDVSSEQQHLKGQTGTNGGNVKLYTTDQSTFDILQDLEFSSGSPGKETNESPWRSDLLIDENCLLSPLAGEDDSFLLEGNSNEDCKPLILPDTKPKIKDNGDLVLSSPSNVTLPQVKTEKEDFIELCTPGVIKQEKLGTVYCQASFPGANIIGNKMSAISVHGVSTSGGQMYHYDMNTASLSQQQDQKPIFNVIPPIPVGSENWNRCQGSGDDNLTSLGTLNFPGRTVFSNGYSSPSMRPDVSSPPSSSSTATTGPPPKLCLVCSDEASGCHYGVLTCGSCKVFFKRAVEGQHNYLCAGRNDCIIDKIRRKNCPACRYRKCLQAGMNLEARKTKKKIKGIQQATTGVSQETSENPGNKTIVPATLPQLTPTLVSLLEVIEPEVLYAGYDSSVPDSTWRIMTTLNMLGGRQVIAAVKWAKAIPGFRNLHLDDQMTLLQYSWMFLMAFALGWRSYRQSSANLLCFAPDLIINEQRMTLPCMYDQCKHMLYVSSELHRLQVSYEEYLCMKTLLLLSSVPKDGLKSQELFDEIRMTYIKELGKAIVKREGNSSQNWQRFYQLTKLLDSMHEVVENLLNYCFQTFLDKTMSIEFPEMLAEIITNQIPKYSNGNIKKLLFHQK
Compound,Potency [1],"activity change, negative = inhibition [2]","activity change, negative = inhibition [3]","activity, negative = inhibition [4]",Potency [5],Potency [6],Potency [7],"activity change, negative = inhibition [8]","max response [8, 17]","max response [8, 18]",Potency [9],Potency [10],Potency [11],Potency [12],Potency [13],outcome [14],Potency [15],activation [16]
COCCn1c(=O)c(-c2cn(C)c3ccccc23)nc2cnc(Oc3cccc(Cl)c3)nc21,> 11.4 µM (inactive),-7.97% (inactive),5.68% (inactive),3.06% (inactive),> 9.22 µM (inactive),> 46 µM (inactive),inactive,-4.01% (inactive),23.7%,16.7%,inactive,inactive,inactive,inactive,inactive,,,
c1ccc(CNc2cc(-c3cccnc3)ncn2)cc1,> 11.4 µM (inactive),1.27% (inactive),15.4% (inactive),14.9% (inactive),,> 46 µM (inactive),,7.56% (inactive),11.5%,21.7%,10 µM (active),4.47 µM (active),5.01 µM (active),inactive,inactive,inactive,,
CS(=O)(=O)Nc1cccc(-c2ccc3ncnc(NC4CCNCC4)c3c2)c1,> 11.4 µM (inactive),6.55% (inactive),0.249% (inactive),4.8% (inactive),> 46 µM (inactive),> 46 µM (inactive),inactive,4.99% (inactive),3.42%,11%,11.2 µM (active),7.08 µM (active),11.2 µM (active),inactive,inactive,inactive,,
COc1ccc(-c2nc3cnc(Nc4cccc(OC)c4)nc3n(C[C@H]3CCCO3)c2=O)cc1,> 11.4 µM (inactive),-24.6% (inactive),-19.9% (inactive),16.7% (inactive),> 9.22 µM (inactive),> 46 µM (inactive),inactive,-4.84% (inactive),-7.08%,-12.2%,inactive,inactive,inactive,inactive,inactive,inactive,inactive,
Cc1nc2cnc(N3CCOCC3)nc2n(C2CC2)c1=O,> 11.4 µM (inactive),-11.6% (inactive),-11.7% (inactive),-3.09% (inactive),> 9.22 µM (inactive),> 46 µM (inactive),inactive,7% (inactive),18%,23.9%,inactive,inactive,inactive,inactive,inactive,inactive,inactive,
O=c1c(-c2cc(F)cc(F)c2)nc2cnc(Nc3ccccc3)nc2n1C[C@H]1CCCO1,> 11.4 µM (inactive),-3.83% (inactive),-13.7% (inactive),1.12% (inactive),> 9.22 µM (inactive),> 46 µM (inactive),inactive,-10.6% (inactive),17.2%,2.07%,inactive,inactive,inactive,,inactive,inactive,,-17% (inactive)
COc1ccc(-c2nc3cnc(Nc4cccc(OC)c4)nc3n(C3CC3)c2=O)cc1,> 11.4 µM (inactive),-4.98% (inactive),-8.58% (inactive),25.2% (inactive),> 9.22 µM (inactive),> 46 µM (inactive),inactive,0.287% (inactive),17.2%,15%,inactive,inactive,inactive,inactive,inactive,inactive,,
COc1ccccc1-c1nccc(NC2CCNCC2)n1,> 11.4 µM (inactive),3.56% (inactive),5.88% (inactive),27.9% (inactive),> 46 µM (inactive),> 46 µM (inactive),inactive,2.87% (inactive),7.38%,8.77%,inactive,inactive,inactive,inactive,inactive,inactive,,
COCCn1c(=O)c(-c2ccc(Cl)cc2)nc2cnc(Oc3cccc(Cl)c3)nc21,> 11.4 µM (inactive),13.2% (inactive),-0.0987% (inactive),-8.1% (inactive),> 9.22 µM (inactive),> 46 µM (inactive),inactive,4.42% (inactive),19.3%,25.5%,inactive,inactive,inactive,inactive,inactive,inactive,,
CN(C)c1ncc2nc(-c3ccccc3)c(=O)n(C[C@H]3CCCO3)c2n1,> 11.4 µM (inactive),11.9% (inactive),24.6% (inactive),20.6% (inactive),> 9.22 µM (inactive),> 46 µM (inactive),,0.857% (inactive),3.82%,2.54%,inactive,inactive,inactive,inactive,inactive,,inactive,
Cc1nc2cnc(N3CCOCC3)nc2n(Cc2ccc(F)cc2)c1=O,> 11.4 µM (inactive),-3.91% (inactive),-17.2% (inactive),4.04% (inactive),> 9.22 µM (inactive),,,2.61% (inactive),13.7%,15.9%,inactive,inactive,inactive,inactive,inactive,inactive,,
COc1ccc(-c2nc3cnc(N4CCOCC4)nc3n(C)c2=O)cc1,> 11.4 µM (inactive),-14.2% (inactive),-0.157% (inactive),-2.93% (inactive),> 9.22 µM (inactive),> 46 µM (inactive),inactive,1.23% (inactive),7.61%,5.75%,inactive,inactive,inactive,,inactive,inactive,,
